# Source: PubChem BioAssay (EPA / NIEHS)
# Results filed as inconclusive are left out. The source made the active and inactive calls. How the source made its calls: active means hit-call score of the fitted dose curve at least 0.9, where 1 is the maximum; inconclusive means response in the unintended direction; inactive means score below 0.9.
# Columns and labels:
# [1] = target: Androgen Receptor/SRC-1 Co-activator, AR (gene 367) (UniProt P10275); assay: OT_AR_ARSRC1_0960: Odyssey Thera (OT) 16-hour HEK293T Protein-Complementation Assay for Androgen Receptor/SRC-1 Co-activator (AID 2283353);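 further: actives raise the signal above DMSO so potency reflects increased AR and SRC-1 complex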
# Androgen Receptor/SRC-1 Co-activator, AR (gene 367), sequence (P10275 whole entry, looked up, the tested form may be a part): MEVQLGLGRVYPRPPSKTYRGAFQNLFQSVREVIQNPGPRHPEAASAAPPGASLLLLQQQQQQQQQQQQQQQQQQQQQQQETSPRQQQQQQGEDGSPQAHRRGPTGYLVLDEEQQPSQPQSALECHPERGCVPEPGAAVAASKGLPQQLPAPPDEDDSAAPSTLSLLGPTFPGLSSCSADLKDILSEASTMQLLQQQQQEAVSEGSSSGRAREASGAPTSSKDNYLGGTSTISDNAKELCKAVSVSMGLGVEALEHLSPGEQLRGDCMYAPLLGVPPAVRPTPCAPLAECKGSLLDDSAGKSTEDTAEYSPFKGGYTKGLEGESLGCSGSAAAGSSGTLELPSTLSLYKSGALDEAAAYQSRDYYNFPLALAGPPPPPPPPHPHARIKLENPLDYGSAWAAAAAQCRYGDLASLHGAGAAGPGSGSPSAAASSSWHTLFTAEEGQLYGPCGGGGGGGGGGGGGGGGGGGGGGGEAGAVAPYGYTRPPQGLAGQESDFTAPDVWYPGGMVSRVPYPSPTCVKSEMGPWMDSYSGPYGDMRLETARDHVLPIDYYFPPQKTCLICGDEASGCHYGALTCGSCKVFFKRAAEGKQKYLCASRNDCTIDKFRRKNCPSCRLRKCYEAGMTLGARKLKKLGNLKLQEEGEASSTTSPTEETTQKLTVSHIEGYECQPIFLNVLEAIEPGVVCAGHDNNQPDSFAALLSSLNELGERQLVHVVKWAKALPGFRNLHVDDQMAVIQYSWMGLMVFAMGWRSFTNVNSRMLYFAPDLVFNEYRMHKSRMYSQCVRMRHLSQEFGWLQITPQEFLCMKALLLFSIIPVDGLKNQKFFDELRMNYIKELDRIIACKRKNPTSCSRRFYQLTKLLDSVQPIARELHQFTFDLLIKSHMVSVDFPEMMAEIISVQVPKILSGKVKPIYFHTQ
# In short: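 Sixteen-hour cell assay: Venus halves fused to AR and SRC-1 in HEK293T report binding. Images at 488/635 nm give an N/C ratio in the 488 nm channel over ≥400 cells, analysed as signal increase over DMSO.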
# [2] = target: Androgen Receptor/SRC-1 Co-activator, AR (gene 367) (UniProt P10275); assay: OT_AR_ARSRC1_0480: Odyssey Thera (OT) 8-hour HEK293T Protein-Complementation Assay for Androgen Receptor/SRC-1 Co-activator (AID 2283354);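 further: hits raise the complementation signal above DMSO so AC50 marks enhancers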
# In short: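 Reconstituted split-Venus YFP signal from AR–SRC-1 interaction, read by imaging 8 h post-dose in stable HEK293T lines. The 488 nm nucleus-to-cytoplasm ratio (≥400 cells/image) was fitted upward against DMSO.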
# [3] = target: human Peroxisome Proliferator-activated Receptor alpha (PPARa), PPARA (gene 5465) (UniProt Q07869); assay: NVS_NR_hPPARa: NovaScreen (NVS) Nuclear Receptor Binding Assay for human Peroxisome Proliferator-activated Receptor alpha (PPARa) (AID 2283359);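 further: activity means loss of TR-FRET signal versus DMSO baseline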
# human Peroxisome Proliferator-activated Receptor alpha (PPARa), PPARA (gene 5465), sequence (Q07869 whole entry, looked up): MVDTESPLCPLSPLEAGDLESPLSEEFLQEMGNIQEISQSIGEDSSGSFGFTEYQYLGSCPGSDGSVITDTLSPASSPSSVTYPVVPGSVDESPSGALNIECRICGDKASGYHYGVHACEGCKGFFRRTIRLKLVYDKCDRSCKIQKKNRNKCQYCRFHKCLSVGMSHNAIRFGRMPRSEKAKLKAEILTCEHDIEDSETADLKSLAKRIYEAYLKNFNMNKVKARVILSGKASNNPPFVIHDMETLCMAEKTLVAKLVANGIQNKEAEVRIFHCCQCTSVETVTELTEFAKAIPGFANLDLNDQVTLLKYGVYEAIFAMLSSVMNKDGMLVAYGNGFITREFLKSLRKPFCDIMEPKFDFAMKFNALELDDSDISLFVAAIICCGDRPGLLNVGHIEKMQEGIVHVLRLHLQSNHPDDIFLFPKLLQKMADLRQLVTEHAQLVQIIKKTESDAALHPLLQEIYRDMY
# In short: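 Loss of TR-FRET binding signal relative to DMSO was measured 1 h after chemical addition to extracted receptor protein. Chemicals were first tested in duplicate at 25 uM, and actives were followed up in concentration series.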
# [4] = target: rat Mineralocorticoid Receptor (MR), Nr3c2 (gene 25672) (UniProt P22199); assay: NVS_NR_rMR: NovaScreen (NVS) Nuclear Receptor Binding Assay for rat Mineralocorticoid Receptor (MR) (AID 2283355)
# rat Mineralocorticoid Receptor (MR), Nr3c2 (gene 25672), sequence (P22199 whole entry, looked up): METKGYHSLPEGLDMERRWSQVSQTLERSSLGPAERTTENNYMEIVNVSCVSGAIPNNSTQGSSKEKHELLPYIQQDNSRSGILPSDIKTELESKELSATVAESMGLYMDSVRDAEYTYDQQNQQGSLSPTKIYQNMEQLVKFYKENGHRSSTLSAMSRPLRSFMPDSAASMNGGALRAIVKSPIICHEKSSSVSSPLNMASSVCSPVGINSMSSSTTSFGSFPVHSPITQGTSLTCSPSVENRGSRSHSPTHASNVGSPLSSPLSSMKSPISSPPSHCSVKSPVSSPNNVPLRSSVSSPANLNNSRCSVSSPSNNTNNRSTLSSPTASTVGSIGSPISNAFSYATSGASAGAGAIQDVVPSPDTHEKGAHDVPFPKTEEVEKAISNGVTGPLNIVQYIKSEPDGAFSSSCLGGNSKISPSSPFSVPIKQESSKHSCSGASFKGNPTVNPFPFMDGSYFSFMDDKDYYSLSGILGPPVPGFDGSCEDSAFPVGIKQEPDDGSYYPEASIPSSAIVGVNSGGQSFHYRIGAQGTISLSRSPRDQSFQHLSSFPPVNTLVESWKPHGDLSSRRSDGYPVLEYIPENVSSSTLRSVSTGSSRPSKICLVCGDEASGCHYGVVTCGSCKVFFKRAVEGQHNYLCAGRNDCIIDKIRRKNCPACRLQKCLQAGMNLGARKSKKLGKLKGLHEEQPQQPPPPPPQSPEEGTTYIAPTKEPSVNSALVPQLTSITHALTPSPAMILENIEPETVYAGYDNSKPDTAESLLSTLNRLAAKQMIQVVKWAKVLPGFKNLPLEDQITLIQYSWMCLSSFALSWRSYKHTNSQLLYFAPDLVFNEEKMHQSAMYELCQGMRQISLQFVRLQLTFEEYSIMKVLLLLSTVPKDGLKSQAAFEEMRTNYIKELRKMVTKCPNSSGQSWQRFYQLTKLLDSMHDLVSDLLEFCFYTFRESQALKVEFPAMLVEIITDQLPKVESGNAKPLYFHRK
# In short: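 Primary HTS ran in duplicate at a single 25 uM concentration, with concentration-series follow-up for actives. Receptor source: adrenalectomized rat brain supernatant, cell-free. Radioligand displacement read by scintillation at 24 h, relative to DMSO baseline.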
# [5] = target: Estrogen receptor (Homo sapiens) + Estrogen receptor beta (Homo sapiens) (UniProt P03372+Q92731); assay: OT_ER_ERaERb_1440: Odyssey Thera (OT) 24-hour HEK293T Protein-Complementation Assay for Estrogen Receptor-alpha/-beta Homodimer (AID 2283356);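 further: heteromer of ER alpha and ER beta binding domains; hits raise reporter fluorescence and both agonists and antagonists give an increase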
# Estrogen receptor (Homo sapiens) + Estrogen receptor beta (Homo sapiens), sequence (P03372 whole entry, looked up, the tested form may be a part): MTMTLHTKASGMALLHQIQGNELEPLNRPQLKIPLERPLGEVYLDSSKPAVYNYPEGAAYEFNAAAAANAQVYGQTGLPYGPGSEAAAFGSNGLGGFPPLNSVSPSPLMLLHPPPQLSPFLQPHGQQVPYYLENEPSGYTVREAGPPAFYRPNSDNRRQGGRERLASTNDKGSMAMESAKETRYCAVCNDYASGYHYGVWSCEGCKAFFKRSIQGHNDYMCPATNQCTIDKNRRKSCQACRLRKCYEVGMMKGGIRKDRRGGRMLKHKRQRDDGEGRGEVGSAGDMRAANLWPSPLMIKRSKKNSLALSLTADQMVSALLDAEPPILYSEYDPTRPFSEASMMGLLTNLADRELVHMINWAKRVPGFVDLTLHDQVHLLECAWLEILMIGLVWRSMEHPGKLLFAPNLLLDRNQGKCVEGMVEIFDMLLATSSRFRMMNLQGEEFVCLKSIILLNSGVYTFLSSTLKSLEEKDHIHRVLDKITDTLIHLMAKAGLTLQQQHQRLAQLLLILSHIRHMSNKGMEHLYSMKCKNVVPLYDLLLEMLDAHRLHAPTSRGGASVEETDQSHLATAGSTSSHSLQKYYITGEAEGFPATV
# Estrogen receptor (Homo sapiens) + Estrogen receptor beta (Homo sapiens), sequence (Q92731 whole entry, looked up, the tested form may be a part): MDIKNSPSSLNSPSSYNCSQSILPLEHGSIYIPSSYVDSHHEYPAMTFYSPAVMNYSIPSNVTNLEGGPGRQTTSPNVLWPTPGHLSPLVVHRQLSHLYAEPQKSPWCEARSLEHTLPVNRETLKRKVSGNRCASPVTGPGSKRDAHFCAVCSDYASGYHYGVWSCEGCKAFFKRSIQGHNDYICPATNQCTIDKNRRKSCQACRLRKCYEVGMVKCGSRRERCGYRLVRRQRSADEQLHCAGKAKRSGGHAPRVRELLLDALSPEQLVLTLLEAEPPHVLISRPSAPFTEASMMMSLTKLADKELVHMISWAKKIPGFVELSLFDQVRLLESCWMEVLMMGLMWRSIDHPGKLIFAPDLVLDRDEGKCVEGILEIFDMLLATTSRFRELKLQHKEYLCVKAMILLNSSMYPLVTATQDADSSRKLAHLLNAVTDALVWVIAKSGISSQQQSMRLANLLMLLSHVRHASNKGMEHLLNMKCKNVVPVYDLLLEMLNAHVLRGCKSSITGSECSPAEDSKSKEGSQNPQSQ
# In short: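 Heterodimerisation of ERα (aa 310-547) and ERβ (aa 263-489) ligand binding domains was tracked as fluorescence gain in stably transfected HEK293T cells following 24 h dosing, normalised to DMSO controls.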
# [6] = target: Estrogen receptor beta (Homo sapiens) (UniProt Q92731); assay: OT_ER_ERbERb_0480: Odyssey Thera (OT) 8-hour HEK293T Protein-Complementation Assay for Estrogen Receptor-beta/-beta Homodimer (AID 2283357);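 further: active means signal gain over DMSO baseline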
# Estrogen receptor beta (Homo sapiens), sequence (Q92731 whole entry, looked up, the tested form may be a part): as above
# In short: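 ER-beta LBD homodimer PCA stably expressed in HEK293T; 8 h compound exposure, then formaldehyde fixation and Draq5 staining. Gain in nuclear/cytoplasmic fluorescence intensity versus DMSO vehicle, read on laser scanning cytometer.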
# [7] = target: PGR (gene 5241) (UniProt P06401); assay: NVS_NR_hPR: NovaScreen (NVS) Nuclear Receptor Binding Assay for human Progestron Receptor (PR) (AID 2283360);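 further: active means loss of bound radioligand signal versus DMSO baseline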
# PGR (gene 5241), sequence (P06401 whole entry, looked up): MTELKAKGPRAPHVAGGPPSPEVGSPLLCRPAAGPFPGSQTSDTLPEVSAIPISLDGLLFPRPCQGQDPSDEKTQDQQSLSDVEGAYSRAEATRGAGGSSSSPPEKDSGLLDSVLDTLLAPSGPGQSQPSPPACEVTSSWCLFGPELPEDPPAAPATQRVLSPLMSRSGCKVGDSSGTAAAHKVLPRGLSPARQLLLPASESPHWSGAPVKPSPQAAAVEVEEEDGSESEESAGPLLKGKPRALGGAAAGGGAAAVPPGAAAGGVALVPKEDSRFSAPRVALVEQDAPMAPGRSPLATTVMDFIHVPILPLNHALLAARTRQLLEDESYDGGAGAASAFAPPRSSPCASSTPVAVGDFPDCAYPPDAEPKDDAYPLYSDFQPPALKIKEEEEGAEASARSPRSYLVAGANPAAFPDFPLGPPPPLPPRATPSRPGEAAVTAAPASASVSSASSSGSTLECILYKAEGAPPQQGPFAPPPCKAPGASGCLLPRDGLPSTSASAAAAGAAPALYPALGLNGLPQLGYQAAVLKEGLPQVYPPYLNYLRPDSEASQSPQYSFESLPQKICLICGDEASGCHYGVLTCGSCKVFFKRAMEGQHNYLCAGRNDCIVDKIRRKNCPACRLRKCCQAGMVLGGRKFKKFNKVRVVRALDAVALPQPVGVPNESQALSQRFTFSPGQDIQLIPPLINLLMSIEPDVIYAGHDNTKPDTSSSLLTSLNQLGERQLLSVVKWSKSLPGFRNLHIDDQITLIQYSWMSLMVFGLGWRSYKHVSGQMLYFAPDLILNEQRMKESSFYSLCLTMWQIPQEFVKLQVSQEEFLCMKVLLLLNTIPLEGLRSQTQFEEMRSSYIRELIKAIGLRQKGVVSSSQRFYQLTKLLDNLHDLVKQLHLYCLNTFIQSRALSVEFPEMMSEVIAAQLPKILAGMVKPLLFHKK
# In short: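 Cell-free radioligand binding using receptor protein extracted from T47D cells, read by scintillation counting 18 hours after dosing. Loss of signal relative to DMSO baseline indicates displacement; primary screen single concentration 25 uM in duplicate, actives followed in concentration series.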
structure (smiles),measurement,setting,value
c1cc2ccc3cccc4ccc(c1)c2c34,outcome,[1],inactive
same,outcome,[2],inactive
same,outcome,[3],inactive
C[C@]12CCC(=O)C=C1CC[C@@H]1[C@@H]2CC[C@]2(C)C(=O)CC[C@@H]12,AC50,[4],0.0845 µM (active)
same,outcome,[5],inactive
same,outcome,[6],inactive
same,AC50,[7],8.27 µM (active)
CCC(C)c1cc([N+](=O)[O-])cc([N+](=O)[O-])c1O (stereo not drawn),outcome,[5],inactive
same,outcome,[6],inactive
CCNc1nc(NC(C)C)nc(SC)n1,outcome,[1],inactive
same,outcome,[2],inactive
same,outcome,[6],inactive
O=C(NC(=O)c1c(F)cccc1F)Nc1cc(Cl)c(OC(F)(F)C(F)F)c(Cl)c1,outcome,[1],inactive
same,outcome,[2],inactive
same,outcome,[5],inactive
same,outcome,[6],inactive
CCCCCCCCOC(=O)c1ccccc1C(=O)OCCCCCCCC,outcome,[1],inactive
same,outcome,[2],inactive
same,outcome,[5],inactive
same,outcome,[6],inactive
c1ccc(-c2ccccc2)cc1,outcome,[1],inactive
same,outcome,[2],inactive
same,outcome,[5],inactive
same,outcome,[6],inactive
NS(=O)(=O)C(F)(F)C(F)(F)C(F)(F)C(F)(F)C(F)(F)C(F)(F)C(F)(F)C(F)(F)F,AC50,[1],68.4 µM (active)
same,outcome,[2],inactive
same,AC50,[5],80.2 µM (active)
same,AC50,[6],86.7 µM (active)
same,outcome,[3],inactive
O=C(N[C@H]1CN2CCC1CC2)c1cc2ccoc2cn1,outcome,[1],inactive
same,outcome,[2],inactive
same,outcome,[5],inactive
same,outcome,[6],inactive
same,outcome,[7],inactive
C[C@]12CCC(=O)C=C1CC[C@@H]1[C@@H]2CC[C@@]2(C)[C@H]1CC[C@]2(C)O,AC50,[4],0.0685 µM (active)
same,AC50,[7],0.175 µM (active)
Clc1ccc(Cl)cc1,outcome,[5],inactive
Cc1cccc(C)c1N,outcome,[5],inactive
same,outcome,[6],inactive
C=CC(=O)NCNC(=O)C=C,outcome,[1],inactive
same,outcome,[2],inactive
same,outcome,[5],inactive
same,outcome,[6],inactive
Nn1cnnc1,outcome,[5],inactive
same,outcome,[6],inactive
CCC(C)(c1ccc(O)cc1)c1ccc(O)cc1,outcome,[4],inactive
same,outcome,[3],inactive
same,AC50,[7],10.2 µM (active)
